Assay results taken from PubChem BioAssay (NCI).
The panel holds about 83,000 compounds, 20% with a hit somewhere; the sample as a whole holds those more often.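 In brief: 96-well plates, 48 h treatment, single concentration, percent growth endpoint.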 Values without a mark were called inactive. Active and inactive are the calls of the source. The calls were made as follows: active = growth percent below 10; inactive = the rest.

What was measured:
Experiment in all cases: NCI-60 one-dose screen, 48 h (100 = growth as untreated, 0 = no growth, -100 = all killed)
Details in all cases: 10 µM unless noted
NCI-H226 lung = test system: NCI-H226 lung
NCI-H322M lung = test system: NCI-H322M lung
HOP-62 NSCLC = test system: HOP-62 NSCLC
NCI-H460 lung = test system: NCI-H460 lung
NCI-H522 lung = test system: NCI-H522 lung
A549/ATCC NSCLC = test system: A549/ATCC NSCLC
786-0 renal = test system: 786-0 renal
COLO 205 colon = test system: COLO 205 colon
DU-145 prostate = test system: DU-145 prostate
K-562 leukemia = test system: K-562 leukemia
MALME-3M melanoma = test system: MALME-3M melanoma
MDA-MB-231 breast = test system: MDA-MB-231 breast
RXF 393 renal = test system: RXF 393 renal
SF-268 CNS = test system: SF-268 CNS
SF-295 CNS = test system: SF-295 CNS
SF-539 CNS = test system: SF-539 CNS
UACC-257 melanoma = test system: UACC-257 melanoma
M14 melanoma = test system: M14 melanoma
HOP-92 NSCLC = test system: HOP-92 NSCLC

Row | Compound | growth (NCI-H226 lung) | growth (NCI-H322M lung) | growth (HOP-62 NSCLC) | growth (NCI-H460 lung) | growth (NCI-H522 lung) | growth (A549/ATCC NSCLC) | growth (786-0 renal) | growth (COLO 205 colon) | growth (DU-145 prostate) | growth (K-562 leukemia) | growth (MALME-3M melanoma) | growth (MDA-MB-231 breast) | growth (RXF 393 renal) | growth (SF-268 CNS) | growth (SF-295 CNS) | growth (SF-539 CNS) | growth (UACC-257 melanoma) | growth (M14 melanoma) | growth (HOP-92 NSCLC)
1 | CCCCCCCCCCCCCCCCCC1=NCCN1CCO | 106% | 88.4% | 81% | 18.7% | 80.8% | 64.2% | 75.6% | 84.8% | 78.7% | 64.6% | 129% | 58.8% | 87.9% | 78.4% | 90% | 78.4% | 84.4% | 84.1% | –
2 | Clc1ccc(Cl)c(N=Cc2ccc3c(c2)OCO3)c1 | 103% | 108% | 101% | 116% | 88.7% | 96.9% | 110% | 109% | 120% | 103% | 111% | 124% | 111% | 105% | 106% | 116% | 103% | 102% | –
3 | CCCCCCCCCCCCC1CCC(=O)O1 (stereo not drawn) | 100% | 74.6% | 91.8% | 107% | 86.9% | 87.4% | 85.9% | 97.9% | 104% | 97.1% | 98.2% | 103% | 123% | 97.1% | 105% | 89.8% | 107% | 91.6% | –
4 | c1cc2c(cc1-c1cnc3nonc3n1)OCO2 | 93.4% | 103% | 83.5% | 100% | 55.9% | 97.4% | 109% | 91.2% | 103% | 59.3% | 98.6% | 75.1% | 122% | 82.9% | 101% | 73.2% | 93% | 101% | –
5 | CCN(CC)c1cc(C)c(Cc2c(OC)ccc3ccccc23)cc1C | 92.3% | 96.9% | 85% | 95.1% | 74.7% | 82.8% | 100% | 96.7% | 105% | 84.7% | 102% | 98.6% | 101% | 95.7% | 103% | 103% | 96.8% | 90.8% | –
6 | CCOC(=O)Cn1c(-c2nonc2NC(=O)c2ccccc2F)nc2ccccc21 | 62.3% | 67.3% | 73.2% | 10.2% | 47.6% | 24% | 46.4% | 60.1% | 53.2% | 31.3% | 77.4% | 62.8% | 64.7% | 50% | 8.34% (active) | 44.7% | 72.1% | 61.5% | –
7 | CCN(CC)c1ccc(/C=N/NC(=O)c2ccc(S(C)(=O)=O)cc2)c(O)c1 | 22.6% | 25% | 12.9% | 3.28% (active) | 9.91% (active) | 12.5% | 15.4% | 8.62% (active) | 24.5% | 12.4% | 14% | 43.2% | 28.6% | 21.8% | 21.4% | 4.01% (active) | -11.5% (active) | 3.37% (active) | –
8 | CC(C)c1cccc(C#N)c1 | 101% | 109% | 111% | 103% | 107% | 93.5% | 102% | 115% | 104% | 109% | 113% | 102% | 102% | 107% | 107% | 109% | 93.4% | 95.2% | –
9 | CC(C)C/C=C/C=C/C(=O)N[C@@H](CC(N)=O)C(=O)N[C@@H]1C(=O)N[C@H](c2ccc(O)cc2)C(=O)N[C@H](CCCN)C(=O)N[C@H]([C@@H](C)O)C(=O)N[C@H](c2ccc(O)cc2)C(=O)N[C@H](c2ccc(O)cc2)C(=O)N[C@H]([C@H](C)O)C(=O)N[C@H](Cc2ccccc2)C(=O)N[C@H](CCCN)C(=O)N[C@H](c2ccc(O[C@H]3O[C@@H](CO)[C@@H](O)[C@@H](O)[C@H]3O[C@@H]3O[C@H](CO)[C@H](O)[C@H](O)[C@@H]3O)cc2)C(=O)N[C@H]([C@H](C)O)C(=O)N[C@H](c2ccc(O)cc2)C(=O)NCC(=O)N[C@H](CC(C)C)C(=O)N[C@H](C)C(=O)N[C@H](c2ccc(O)c(Cl)c2)C(=O)O[C@@H]1C(N)=O | 68.6% | 57.5% | 53.4% | 15.6% | 78.1% | 91.8% | -48.7% (active) | 101% | 90.6% | 30.8% | 23.4% | -4.62% (active) | 44.9% | 59.9% | 20.1% | 4.24% (active) | 6.54% (active) | 44.4% | –
10 | COc1cc(/C=C/c2cc(/C=C/c3ccc(O)c(OC)c3)n(C(=O)Nc3ccc(F)c(Cl)c3)n2)ccc1O | -4.32% (active) | 12.6% | -7.78% (active) | 4.43% (active) | 10.9% | 5.9% (active) | -32.9% (active) | -59.4% (active) | -11.8% (active) | -3.9% (active) | -16.8% (active) | 12.2% | -57.6% (active) | 6.57% (active) | -55.3% (active) | -16.6% (active) | -15.9% (active) | -21.9% (active) | –
11 | Cc1nn(-c2cccc(Cl)c2)c(C)c1N=Nc1ccc(Br)cc1 | 101% | 102% | 86.9% | 103% | 68.6% | 66.1% | 89.7% | 102% | 101% | 89.2% | 95.1% | 93.1% | 110% | 96.5% | 91.8% | 90.7% | 53.2% | 95.6% | –
12 | C=C1C(=O)O[C@H]2[C@H]1CC/C(COC(=O)NCc1[nH]nc3ccccc13)=C\CC[C@@]1(C)O[C@@H]21 | 65.4% | 87.6% | 48.6% | 28.6% | -68.6% (active) | 45.6% | -25.4% (active) | -76.7% (active) | 12.2% | 2.29% (active) | -43% (active) | 49.1% | -18.3% (active) | 55.2% | 72.6% | 4.74% (active) | 38% | 13.8% | –
13 | Cn1cnc([N+](=O)[O-])c1S(=O)(=O)Oc1cccc2ccccc12 | 88.1% | 104% | 84.6% | 106% | -84.3% (active) | 98.4% | 62.7% | -89.7% (active) | 43.1% | 3.91% (active) | -39.9% (active) | 76.3% | 19.6% | 83.7% | 102% | 52.8% | 71% | -62.9% (active) | –
14 | CCOC(=O)N1C2CCC(C2)N1C(=O)OCC | 91.9% | 115% | 108% | 108% | 91.5% | 107% | 101% | 110% | 104% | 94.6% | 104% | 115% | 106% | 97% | 106% | 132% | 107% | 108% | –
15 | O=C(NO)c1ccc(CNc2cccc3nc(C4CC4)n(-c4ccccc4)c(=O)c23)cc1 | 44.4% | 37.7% | 21.5% | 22.6% | 19.2% | 15.3% | 24.8% | 8.11% (active) | 3.14% (active) | 11.2% | 36.7% | 26.4% | -18.7% (active) | 7.14% (active) | 12.9% | 9.38% (active) | 37.6% | 18.4% | –
16 | O=C1OCC2=C1C(c1ccccc1)c1cc3c(cc1N2CCO)OCO3 (stereo not drawn) | 49% | 85.8% | 40.3% | -3.16% (active) | -23.7% (active) | 58.7% | 32.1% | -8.27% (active) | 69.4% | – | 50% | 52.2% | 24.8% | 49% | -12.8% (active) | -0.802% (active) | 58.3% | 3.99% (active) | –
17 | CC1=C(/C=C/C(C)=C/C=C(C(=O)O)\C(C)=C\C(=O)O)C(C)(C)CCC1 | 112% | 103% | 108% | 104% | 77.9% | 93.7% | 99.5% | 112% | 109% | 87% | 128% | 98.6% | 106% | 100% | 130% | 93.6% | 92.4% | 101% | –
18 | COc1cc(C2CC(c3cccc(Nc4ccnc5cc(Cl)ccc45)c3)=NN2C=O)cc(OC)c1OC (stereo not drawn) | 2.98% (active) | 32.5% | 1.34% (active) | 7.22% (active) | – | 18.4% | 11.3% | -22.6% (active) | -2.32% (active) | 19.4% | -5.46% (active) | 6.76% (active) | -25.1% (active) | 25.3% | -11.6% (active) | -26.3% (active) | 37.6% | -26.7% (active) | –
19 | CCN(CC)CCCCCCCCNc1c2ccc(Cl)cc2nc2ccc(OC)cc12 | -21.4% (active) | -39.2% (active) | -67.8% (active) | -51.6% (active) | – | – | -88.8% (active) | -84.6% (active) | -66.6% (active) | -39.3% (active) | -65.6% (active) | -72.2% (active) | -92.8% (active) | -73.2% (active) | -76% (active) | -82% (active) | – | -82.4% (active) | -75.9% (active)
